Test [1] is described as follows: qHTS for Inhibitors of Plasmodium falciparum (CP250) proliferation (AID 504320). Further: potency means the concentration at half of the fitted maximal effect. In short, it runs like this:
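Parasite growth measured as SYBR Green DNA fluorescence (ex 485, em 535 nm) after overnight lysis following 72 h culture at 37 °C, 0.3% parasitemia, 2.5% hematocrit. Values normalized against DMSO and 0.29 uM artemisinin controls, with plate-stack correction.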
(qHTS replaces the single test concentration by a dilution series.)

Test [2] addresses Ubiquitin carboxyl-terminal hydrolase 1 (Homo sapiens) (UniProt O94782). The test can be described thus: Inhibitors of USP1/UAF1: Pilot qHTS (AID 504865). Further: nearly all actives have a fitted effect of over 35% in size. Further: potency means the concentration at half of the fitted maximal effect. The essentials:
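USP1/UAF1 complex at 1 nM preincubated 15 min at room temperature with compound, then Ub-Rho substrate added at 150 nM final. Fluorescence (480/540 nm) read kinetically in 50 mM HEPES pH 7.8, 0.5 mM EDTA, 1 mM TCEP, 0.1 mg/ml BSA, 0.01% Tween-20.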

Test [3] in a line: qHTS profiling for inhibitors of Plasmodium falciparum proliferation (AID 504749).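 Further: 0% = DMSO vehicle and full inhibition = artemisinin control; nearly all actives have a fitted effect of over 60% in size.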 Particulars: P. falciparum in erythrocytes, SYBR Green DNA, 72 h, at 28.7 µM (top of the series). The essentials: (§1)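 SYBR Green fluorescence of parasite DNA, read after lysis and overnight dark incubation, measured growth over 72 h in erythrocyte culture at 0.3% parasitemia and 2.5% hematocrit. Data normalised to DMSO and 0.29 uM artemisinin, with plate-drift correction.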

The test system of test [4] is AA1029. The test is described as above. The following applies: P. falciparum in erythrocytes, SYBR Green DNA, 72 h; series mostly up to 28.7 µM. The essentials: as §1
The test system of test [5] is ATS189. The description is as above. The following applies: P. falciparum in erythrocytes, SYBR Green DNA, 72 h; series mostly up to 28.7 µM. In short, it runs like this:
as §1

Test [6] concerns CP185. Described as above. The following applies: P. falciparum in erythrocytes, SYBR Green DNA, 72 h; series mostly up to 28.7 µM. The essentials: as §1
For test [7], the system named is CP201. The description is as above. The following applies: P. falciparum in erythrocytes, SYBR Green DNA, 72 h; series mostly up to 28.7 µM. In short, it runs like this: as §1
The subject of test [8] is CP238. Described as above. Particulars: P. falciparum in erythrocytes, SYBR Green DNA, 72 h; series mostly up to 28.7 µM. In short, it runs like this:
as §1

For test [9], the system named is CP252. Described as above. The following applies: P. falciparum in erythrocytes, SYBR Green DNA, 72 h; series mostly up to 28.7 µM. The essentials: as §1
The test system of test [10] is CP265. The description is as above. Particulars: P. falciparum in erythrocytes, SYBR Green DNA, 72 h; series mostly up to 28.7 µM. In short, it runs like this: as §1
The subject of test [11] is CP286. The description is as above. The following applies: P. falciparum in erythrocytes, SYBR Green DNA, 72 h; series mostly up to 28.7 µM. The essentials:
as §1

The subject of test [12] is CP305. The description is as above. Particulars: P. falciparum in erythrocytes, SYBR Green DNA, 72 h; series mostly up to 28.7 µM. The essentials: as §1
Test [13] has as its system CP325. The description is as above. The following applies: P. falciparum in erythrocytes, SYBR Green DNA, 72 h; series mostly up to 28.7 µM. In short, it runs like this: as §1
In test [14] the test system is DFO2036. Described as above. Particulars: P. falciparum in erythrocytes, SYBR Green DNA, 72 h; series mostly up to 28.7 µM. In short, it runs like this:
as §1

In test [15] the test system is FAB9. The description is as above. Particulars: P. falciparum in erythrocytes, SYBR Green DNA, 72 h; series mostly up to 28.7 µM. In short, it runs like this:
as §1

Test [16] has as its system PC15. The description is as above. The following applies: P. falciparum in erythrocytes, SYBR Green DNA, 72 h; series mostly up to 28.7 µM. In short, it runs like this:
as §1

Test [17] deals with PC49. The description is as above. Particulars: P. falciparum in erythrocytes, SYBR Green DNA, 72 h; series mostly up to 28.7 µM. The essentials: as §1
Test [18] concerns the target Cytochrome P450 3A4 (Homo sapiens) (UniProt P08684). In words: qHTS Assay for Inhibitors and Substrates of Cytochrome P450 3A4 (AID 884). Further: potency means the concentration at half of the fitted maximal effect; nearly all actives have a fitted effect of over 50% in size. In short, it runs like this: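 Luminescent readout of luciferin produced by CYP3A4 (20 nM) dealkylation of Luciferin-PPXE, 25 uM (its KM). NADPH-driven reaction ran 60 min at RT after 10 min compound preincubation; data scaled to 57 uM ketoconazole as 100% inhibition.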

Here are results for 26 compounds from PubChem BioAssay (NCATS).

SMILES strings stand for the structures. Results filed as inconclusive are left out. Active and inactive are the calls of the source. The call rests on the fitted dose curve; in most records, active means well fitted curve in the direction sought with a large enough effect; inconclusive means small, poorly fitted or top-dose-only effect, or another doubt; inactive means no such curve, though single readings can be large; an effect the other way counts as inactive or inconclusive. Numbered stars: 1 amine (or outer) side, 2 acyl side, 3 side chain; on linkers, the order of the positions; unused ones are H or OH. Bridge positions count the residues as written; N and C are the ends. Square brackets hold non-standard residues; d marks the D form. Peptide text beside a SMILES is read from it. * marks the point of attachment. ξ: configuration not given here. ΔAla(Z-3-ureido) = NC(=O)N/C=C(\N)C(=O)O; X1 = NC1=NCCC(C(N[*:1])C(=O)[*:2])N1; ξβ3hOrn = NCCCC(N)CC(=O)*; Dap = NC[CH](N)C(=O)O

Sequence of Ubiquitin carboxyl-terminal hydrolase 1 (Homo sapiens) (O94782 whole entry, looked up): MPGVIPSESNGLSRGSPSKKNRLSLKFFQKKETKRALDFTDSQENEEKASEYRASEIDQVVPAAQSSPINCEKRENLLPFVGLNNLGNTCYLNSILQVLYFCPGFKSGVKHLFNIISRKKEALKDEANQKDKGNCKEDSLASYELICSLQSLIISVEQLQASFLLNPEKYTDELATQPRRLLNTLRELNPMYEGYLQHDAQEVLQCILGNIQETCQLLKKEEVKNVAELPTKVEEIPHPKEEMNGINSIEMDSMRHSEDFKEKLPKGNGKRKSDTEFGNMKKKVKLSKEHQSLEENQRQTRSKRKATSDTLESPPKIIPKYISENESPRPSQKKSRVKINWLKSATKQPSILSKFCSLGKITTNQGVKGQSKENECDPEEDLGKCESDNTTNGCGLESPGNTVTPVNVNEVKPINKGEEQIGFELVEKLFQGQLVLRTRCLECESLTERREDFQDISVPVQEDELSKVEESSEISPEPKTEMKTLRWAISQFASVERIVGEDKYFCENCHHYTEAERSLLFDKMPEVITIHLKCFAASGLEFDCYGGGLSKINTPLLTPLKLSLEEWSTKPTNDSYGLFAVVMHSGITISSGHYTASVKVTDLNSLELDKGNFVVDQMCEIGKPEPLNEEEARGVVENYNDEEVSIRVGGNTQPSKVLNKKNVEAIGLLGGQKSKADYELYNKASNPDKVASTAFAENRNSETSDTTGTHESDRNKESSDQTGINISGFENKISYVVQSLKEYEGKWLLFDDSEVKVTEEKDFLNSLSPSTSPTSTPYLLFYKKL
Sequence of Cytochrome P450 3A4 (Homo sapiens) (P08684 whole entry, looked up): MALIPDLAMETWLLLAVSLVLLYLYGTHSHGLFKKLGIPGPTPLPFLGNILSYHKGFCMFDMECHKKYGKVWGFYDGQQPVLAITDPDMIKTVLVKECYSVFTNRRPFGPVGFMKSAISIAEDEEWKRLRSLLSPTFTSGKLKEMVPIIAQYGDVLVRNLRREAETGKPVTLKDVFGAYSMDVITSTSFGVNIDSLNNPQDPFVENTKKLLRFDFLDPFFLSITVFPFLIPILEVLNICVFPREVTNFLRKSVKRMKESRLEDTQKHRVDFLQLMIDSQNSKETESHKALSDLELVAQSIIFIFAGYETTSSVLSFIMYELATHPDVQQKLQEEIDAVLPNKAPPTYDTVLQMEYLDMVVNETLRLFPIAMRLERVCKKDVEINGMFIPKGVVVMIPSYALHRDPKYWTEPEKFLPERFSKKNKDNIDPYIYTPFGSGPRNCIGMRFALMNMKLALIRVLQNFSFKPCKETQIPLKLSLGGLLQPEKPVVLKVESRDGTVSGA

Consider `COCOc1c2c(c(OCOC)c3c(OCOC)cccc13)C(=NNS(C)(=O)=O)C1=C2CCCC1`, for which, in test [1], the Potency result is “inactive”.

As for `C=CCN1C=C2C(=O)C(C)(OC(=O)c3cccs3)C(=O)C=C2C=C1CCCC(=O)OC` (stereo unspecified), in test [1], the Potency entry is “inactive”.

For the compound `COc1ccc(O[C@H]2C=C[C@@H](c3ccccc3)O[C@H]2COC(=O)CCC(C)=NO[C@H](C)c2cn([C@H](CO)Cc3ccccc3)nn2)cc1`, the Potency entry in test [1] is “inactive”.

As for `COc1ccc(CN2C=C3C(=O)C(C)(OC(=O)CCc4ccccc4)C(=O)C=C3C=C2c2ccc(C#N)cc2)cc1` (stereo unspecified), the Potency result in test [1] was “inactive”.

As for `COC(=O)[C@@H]1CC[C@H](C)[C@@H](c2ccc(C)cc2)N1C(=O)c1ccc(C=NO[C@@H](C)c2cc(-c3c(C)cc(C)cc3C)no2)cc1`, the Potency in test [1] was 1690 nM (active).

As for `COC(=O)C1=C(C(=O)OC)[C@@H]2N(Cc3ccccc3)c3ccccc3[C@@]23C[C@@H](C(=O)OC)N(S(=O)(=O)c2ccc(Br)cc2)C3=N1`, the Potency in [1] was 1690 nM (active).

Take `COc1ccc(-c2nc(-c3ccccc3)c(Nc3c(C)cccc3C)o2)cc1`: in [1], the Potency entry is “inactive”.

`CC(=O)OC[C@H]1O[C@H](C#Cc2ccc(C)cc2C)C=C[C@H]1OC(C)=O`: the Potency result in test [1] was “inactive”.

Regarding `CC(CCN1CCCCc2nc(C)c(C)cc21)=NO[C@@H](C)c1cn([C@H](CO)Cc2ccccc2)nn1`, the Potency result in test [1] is “inactive”.

As to `C[C@@H]1CC[C@H]2C(=O)N(Cc3cccc([N+](=O)[O-])c3)C[C@H](O)CN2[C@@H]1c1ccc(Br)cc1`, in test [1], the Potency result is “inactive”.

Consider `COc1ccc(C=CC2=CC3(C)CC2(C)C(c2ccc(OC)cc2)CC3=O)cc1` (stereo unspecified), for which, in [1], the Potency entry is “inactive”.

On to `C[C@@H]1CC[C@H]2C(=O)N(Cc3ccccc3)C[C@H](O)CN2[C@H]1c1ccc(Br)cc1`, for which the Potency result in test [1] was “inactive”.

On to `COC(=O)C1=C(C(=O)OC)[C@@H]2Nc3ccccc3[C@@]23C[C@@H](C(=O)OC)N(C(=O)C2CCC2)C3=N1`, for which the Potency result in test [1] is “inactive”.

Turning to `COC(=O)C1=C(C)N(CCc2cc(OC)c(OC)c(OC)c2)C(=O)N[C@H]1c1ccccc1`, the Potency result in test [1] is “inactive”.

As to `CCCCc1cc2c(cn1)=C(OC(=O)c1ccc(Cl)nc1)C(C)(OC(=O)CC)C(=O)C=2` (stereo unspecified), the Potency result in [1] was “inactive”.

Take `C[C@H]1Cc2c(COc3ccccc3)nc3c(c2CO1)CN(S(=O)(=O)c1ccc(Cl)c2nonc12)CC3`: the Potency entry in test [1] is “inactive”.

As for `CC(=O)OCC(=O)[C@@]1(O)CCC2C3CCC4=CC(=O)CC[C@]4(C)C3=CC[C@@]21C` (stereo partly specified), the Potency entry in [2], in [4], in test [5], in [6], in test [7] and in [8] was “inactive” throughout. The Potency entry in test [9], in [10], in test [11], in [12], in test [13] and in test [14] was “inactive” in each case. Further, the Potency result in test [15], in [16] and in [17] was “inactive” in each case. Also, the activity, negative = inhibition in test [3] (parasite line A) is 11% (inactive); in test [3] (parasite line B), 2.99% (inactive).

As for `CCN(CC)CCCN1C=C2C(=O)C(C)(OC(=O)c3cccs3)C(=O)C=C2C=C1CCCC(=O)OC` (stereo unspecified), the Potency result in [1] is “inactive”.

In the case of `CCCCCC(=O)c1cc(CC(C(=O)OC)C(=O)OC)cc2cc(OC)c(OC)cc12`, the Potency entry in test [1] was “inactive”.

Take `CC(C)Nc1oc(-c2ccccc2)nc1C=Cc1ccccc1`: the Potency result in test [1] is “inactive”.

On to `COc1cc2c(C)c3c4c(cc(OC)c(OC)c4c2cc1OC)CCN3C`, for which the Potency in [18] was 15800 nM (active); in test [2], 25100 nM (active).

Take `CCOC(=O)C(CS)NCCN[C@@H](CS)C(=O)OCC` (stereo partly specified): the activity, negative = inhibition was -2.53% (inactive) in [3] (parasite line A) and -3.46% (inactive) in test [3] (parasite line B). Besides, the Potency entry in [4], in test [5], in [6], in test [7], in [8] and in [9] was “inactive” throughout. The Potency entry in test [10], in test [11], in test [12], in test [13], in [14] and in test [15] was “inactive” throughout. Further, the Potency entry in [16] and in [17] was “inactive” in each case.

Take `CC(C)C(NC(=O)C(CC(=O)O)NC(=O)C(CCCCN)NC(=O)C(N)CCCN=C(N)N)C(=O)NC(Cc1ccc(O)cc1)C(=O)O` (stereo unspecified) (H-RKDVY-OH; configuration not given here): the Potency entry in test [2], in [4], in test [5], in test [6], in test [7] and in test [8] was “inactive” in each case. Besides, the Potency entry in test [9], in test [10], in test [11], in test [12], in test [13] and in test [14] was “inactive” throughout. The Potency entry in test [15], in [16] and in test [17] was “inactive” in each case. Besides, the activity, negative = inhibition in [3] (parasite line A) was 0.811% (inactive); in [3] (parasite line B) it was 3.22% (inactive).

In the case of `O=C(/C=C/c1ccc(O)cc1)c1cccs1`, the Potency in test [18] was 1260 nM (active). The Potency result in test [2] is “inactive”.

For the compound `NC(=O)CCC1NC(=O)C(Cc2ccccc2)NC(=O)C(Cc2ccc(O)cc2)NC(=O)CCSSCC(C(=O)N2CCCC2C(=O)NC(CCCN=C(N)N)C(=O)NCC(N)=O)NC(=O)C(CC(N)=O)NC1=O` (stereo unspecified), the activity, negative = inhibition is 9.46% (inactive) in test [3] (parasite line A) and 7.06% (inactive) in test [3] (parasite line B). The Potency result in test [4], in [5], in [6], in test [7], in test [8] and in test [9] was “inactive” throughout. The Potency entry in test [10], in test [11], in test [12], in test [13], in test [14] and in [15] was “inactive” throughout. The Potency result in [16] and in test [17] was “inactive” in each case.

With `NCCCC(N)CC(=O)NCC1NC(=O)C(CO)NC(=O)C(N)CNC(=O)C(C2CCN=C(N)N2)NC(=O)/C(=C/NC(N)=O)NC1=O` (stereo not drawn) (H-[Dap]S[Dap](ξβ3hOrn)[ΔAla(Z-3-ureido)][X1]; lactam 1-C; configuration not given here), the Potency entry in test [2], in test [4], in test [5], in test [6], in test [7] and in [8] was “inactive” in each case. The Potency entry in test [9], in test [10], in test [11], in [12], in test [13] and in [14] was “inactive” in each case. Moreover, the Potency result in test [15], in test [16] and in test [17] was “inactive” each time. The activity, negative = inhibition in test [3] (parasite line A) was 10.1% (inactive); in test [3] (parasite line B) it was 0.112% (inactive).
